The values below come from PubChem BioAssay (EPA / NIEHS).

Calls of active or inactive are those of the source. The calls were made as follows: active = hit-call score of the fitted dose curve at least 0.9, where 1 is the maximum; inactive = score below 0.9.

The AC50 is the concentration giving half of the maximal activity seen.

Read-out in this assay: Interferon-gamma inducible Protein 10 (IP10), CXCL10 (gene 3627)
Put plainly: BSK_hDFCGF_IP10: BioMAP Diversity Plus: hDFCGF Assay for Interferon-gamma inducible Protein 10 (IP10) Biomarker Activity (AID 2283053). Particulars: primary human foreskin fibroblasts; actives raise or lower the signal. The procedure, abridged:
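IP-10 levels, quantified by ELISA, are taken from human foreskin fibroblast cultures 24 h after chemical treatment, with DMSO serving as negative control and baseline for bidirectional analysis.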
Regarding `CCN(Cc1cccc(S(=O)(=O)O)c1)c1ccc(C(=C2C=CC(=[N+](CC)Cc3cccc(S(=O)(=O)O)c3)C=C2)c2ccccc2S(=O)(=O)[O-])cc1`, the concentration at half-maximal activity (AC50) was 18.8 µM (active).
For `CCCCOC(=O)CC(CC(=O)OCCCC)(OC(C)=O)C(=O)OCCCC`, the result was inactive.
Take `O=c1c(-c2ccc(O)cc2)coc2cc(O)cc(O)c12`: the concentration at half-maximal activity (AC50) is 20 µM (active).
As to `CN(C)C(=O)C1(N2CCCCC2)CCN(CC[C@@]2(c3ccc(Cl)c(Cl)c3)CN(C(=O)c3ccccc3)CCO2)CC1`, the concentration at half-maximal activity (AC50) is 27.2 µM (active).
Take `CCCCOC(=O)c1ccc(O)cc1`: the result was inactive.
For `O=C1CCC(C2CCCCC2)CC1`, the AC50 is 33.1 µM (active).
In the case of `CCO[Si](CCCNC(N)=O)(OCC)OCC`, the result was inactive.
In the case of `CCCCCCCCCCCCO`, the AC50 is 29.3 µM (active).
Turning to `C[C@]12CC[C@@H]3c4ccc(O)cc4CC[C@H]3[C@@H]1CCC2=O`, the result was inactive.
For `CC/C(=C(/CC)c1ccc(O)cc1)c1ccc(O)cc1`, the concentration at half-maximal activity (AC50) was 20 µM (active).
`CCCCCc1ccc(N)cc1`: the AC50 is 20 µM (active).
Consider `CN1C(=O)CC[C@H]1c1cccnc1`, for which the result was inactive.
Turning to `O=C(O)Cc1cc(I)c(Oc2ccc(O)c(I)c2)c(I)c1`, the result was inactive.
`CCCCCCCCCCCC[N+](C)(C)C`: the half-maximal activity concentration (AC50) is 22.2 µM (active).
Consider `CCCCCCCCCC(=O)O`, for which the result was inactive.
Regarding `Cc1cc(F)ccc1-c1cc(N2CC[C@@H](O)[C@H]2CO)ncc1N(C)C(=O)C(C)(C)c1cc(C(F)(F)F)cc(C(F)(F)F)c1`, the concentration at half-maximal activity (AC50) is 14.9 µM (active).
The same measure, in the same setting: to `CC(C)(C)c1csc(-c2cc3cc(OCc4ccccc4CC(=O)O)ccc3o2)n1` belongs 10.2 µM (active); to `CC(=O)N1CCN(c2ccc(OC[C@H]3CO[C@](Cn4ccnc4)(c4ccc(Cl)cc4Cl)O3)cc2)CC1`, 33.3 µM (active).
In the case of `CN(C)c1ccc(C(=C2C=CC(=[N+](C)C)C=C2)c2ccc(N(C)C)cc2)cc1`, the concentration at half-maximal activity (AC50) is 4.07 µM (active).
The same measure, in the same setting: to `O=C(Nc1ccc(Cl)cc1)Nc1ccc(Cl)c(Cl)c1` belongs 0.148 µM (active).
Consider `CCCCCCCCN(C)CCCCCCCC`, for which the result was inactive.
On the same count and under the same terms, to `c1ccc2ccccc2c1` belongs “inactive”.
For `CCCCCCCCCCCO`, the AC50 is 36.8 µM (active).
Take `CC[C@@H]1C[C@H](N(Cc2cc(C(F)(F)F)cc(C(F)(F)F)c2)C(C)=O)c2cc(C(F)(F)F)ccc2N1C(=O)OC(C)C`: the AC50 was 1.22 µM (active).
Regarding `CCCCCCCC[Si](OCC)(OCC)OCC`, the outcome was inactive.
On the same count and under the same terms, to `O=C(OCCCCCCOC(=O)c1ccccc1)c1ccccc1` belongs “inactive”.
Take `COCC(C)OCC(C)OCC(C)O` (stereo not drawn): the outcome was inactive.
On the same count and under the same terms, to `Cc1oc2c(NC(=O)c3c(Cl)cccc3Cl)cccc2c1C(C)(C)O` belongs “inactive”; to `Clc1cc(Cl)c2c(c1)N=C1CCCCCN1C2`, “inactive”.
Same read-out and setting: to `O=C(O)Cn1c(=O)n(Cc2ccc(Br)cc2F)c(=O)c2ccc(Cl)cc21` belongs “inactive”; to `Oc1ccccc1`, “inactive”.
On the same count and under the same terms, to `OC12N=C(c3ccccc3)SC1Cc1cc(Cl)ccc12` (stereo not drawn) belongs “inactive”; to `Cc1ccc(C(C)C)cc1`, “inactive”.
On to `Cc1cn([C@H]2C[C@H](N=[N+]=[N-])[C@@H](CO)O2)c(=O)[nH]c1=O`, for which the result was inactive.
For `NC(=O)c1nc(-c2cccc(-c3cc(F)ccc3OCC(F)(F)C(F)(F)F)c2)n[nH]1`, the concentration at half-maximal activity (AC50) was 35 µM (active).
The same measure, in the same setting: to `CCCOC(=O)c1cc(O)c(O)c(O)c1` belongs 20 µM (active).
In the case of `O=CCCCC=O`, the concentration at half-maximal activity (AC50) was 34.9 µM (active).
Same read-out and setting: to `COc1cc(C(=O)NC2CCN(C)CC2)ccc1Nc1ncc2c(n1)N(C1CCCC1)CC(F)(F)C(=O)N2C` belongs 11.9 µM (active).
